Bioassay records: PubChem BioAssay, National Center for Advancing Translational Sciences (NCATS)
HT1080-NT tox – kills 2HG-producing HT-1080-NT fibrosarcoma cells; Potency, µM (series often up to 46.1 µM), actives largely listed as cytotoxic; 1.6% of 360,000 active; HT-1080-NT fibrosarcoma viability, CellTiter-Glo ATP luminescence, 48 h;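 note: NT is the 2HG producing partner of a matched IDH1 knockdown line; nearly all actives have a fitted effect of over 55% in size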
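Viability by CellTiter-Glo luminescence after 48 h compound exposure at 37C of HT-1080-NT cells (750/well, RPMI, 5% FBS). % activity scaled between DMSO wells and medium-only wells, then curve-fitted and categorized by curve class.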
KB-3-1 tox – KB-3-1 parental cell cytotoxicity; KB-3-1 viability, CellTiter-Glo ATP luminescence, 72 h; Potency, µM (doses to about 46.1 µM), hits mostly cytotoxic; 1.4% of 400,000 active; AID 1347075; note: nearly all actives have a fitted effect of over 60% in size
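72 h, 37 °C compound treatment of KB-3-1 parental cells; CellTiter-Glo added, 10 min, luminescence read. Data corrected against DMSO-only plates and normalized before curve fitting.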
IL1B secr inh – inhibitors of inflammasome signaling (IL-1 beta secretion) | THP-1 LPS/ATP IL-1B secretion, AlphaLISA, 16 h; stronger effect = lower value | activity change, % at 57.5 µM | 4.7% of 360,000 active | AID 743279; in the data active = activity change below about -50%; inconclusive = mostly about -30% to -49%
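THP-1 cells pretreated 1 hr with compounds (up to 57.5 uM final), then stimulated with LPS (250 ng/mL final) plus ATP (1.25 mM final); secreted IL-1B measured by AlphaLISA after 16 hr, decreased signal indicating inhibition.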
HT1080 IDH1KD tx – toxicity to HT-1080 IDH1 knockdown cells (counter line); Potency, µM (titrated, usually from 46.1 µM), hits mostly cytotoxic; HT-1080 IDH1 knockdown viability, ATP luminescence, 48 h; 2% of 360,000 active; AID 686971
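Cytotoxicity counter-line: IDH1KD HT-1080, 48 h, CellTiter-Glo. Curves classed by r2, magnitude and activity.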
KB-V1 cytotox – kills drug-selected multidrug resistant KB-V1 cells; KB-V1 MDR cells viability, CellTiter-Glo, 72 h; Potency, µM (doses to about 46.1 µM), hits mostly cytotoxic; 3.4% of 400,000 active; note: nearly all actives have a fitted effect of over 60% in size
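KB-V1 MDR subline cells in DMEM (phenol-red free, 10% FBS) exposed to compounds in qHTS concentration series for 72 h at 37 degrees C. Viability read by CellTiter-Glo luminescence; concentration-effect curves fitted after normalization and correction.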
Hits are given with their value; – = inactive; ? = inconclusive; · = no result given; ! = not confirmed by another sample. An excerpt weighted towards active compounds, which were near 8.8% of everything screened. Unless noted, calls come from the whole dose curve; as a rule, active = well fitted curve in the direction sought with a large enough effect; inconclusive = small, poorly fitted or top-dose-only effect, or another doubt; inactive = no such curve, though single readings can be large; an effect the other way counts as inactive or inconclusive.

SMILES | HT1080-NT tox | KB-3-1 tox | IL1B secr inh | HT1080 IDH1KD tx | KB-V1 cytotox
CC(=O)Nc1ccc(S(=O)(=O)N(C)CC(=O)Nc2nc3ccccc3[nH]2)cc1 | – | – | – | – | –
O=C(c1ccc2c(=O)n(CCc3ccccc3)c(=O)[nH]c2c1)N1CCN(c2ccc(Cl)cc2)CC1 | · | – | · | · | –
CCOC(=O)c1c(C)[nH]c(C(=O)OCC(=O)NC(C)C)c1C | – | – | – | – | 23µM
Cc1ccc(NC(=O)c2nc(S(=O)(=O)Cc3ccccc3)ncc2Cl)cc1 | 18.4µM | 13µM | -103.4 | 6.51µM | ?
COc1ccc2cc(C(=O)N(C)CC(=O)Nc3ccccc3Br)ccc2c1 | – | – | – | – | ?
COc1ccc(C=CC(=O)c2cc(O)ccc2O)cc1 | 16.4µM | – | ? | 18.4µM | –
COc1ccc(-c2csc(NCCc3nc4cc(Cl)c(N5CCCCC5)cc4n3CCOCCO)n2)cc1 | – | – | – | – | –
CC(NC(=O)C1CCN(Cc2ccc(Oc3ccccc3)cc2)CC1)c1cccc2ccccc12 (configuration not stated) | ? | – | – | 10µM | –
Cc1ccc(NC(=O)CCC(=O)NNC(=S)Nc2ccc(F)cc2)c(C)c1 | – | ? | – | – | ?
CCN(CC)c1nc2ccccc2nc1-n1nc(C)cc1C | – | ? | – | – | –
Cc1ccc(CN(C(=O)c2cc3ccccc3oc2=O)C2CCS(=O)(=O)C2)cc1 (configuration not stated) | – | – | – | – | 14.6µM
O=C(O)CC(NC(=O)C1c2ccccc2Oc2ccccc21)c1ccc(Cl)cc1 (configuration not stated) | – | – | – | – | –
O=c1[nH]c2cc3c(cc2cc1C(c1nnnn1C1CCCC1)N1CCSCC1)OCCO3 (configuration not stated) | – | ? | – | – | 10µM
Cc1ccc(C(=O)NCC(=O)OCC(=O)c2cccc3ccccc23)cc1 | · | – | · | · | –
COc1ccc(C(=O)/C=C/Nc2cccc(C)n2)cc1OC | – | – | -59.5 | – | ?
Cc1cc(C)n(CCC(=O)N/N=C/c2ccc(Br)c([N+](=O)[O-])c2)n1 | ? | ? | -93 | – | –
Cc1onc(-c2ccccc2)c1C(=O)Nc1ncc([N+](=O)[O-])s1 | ? | ? | -66.8 | ? | 23.1µM
O=C(CSc1nnc(-c2cccnc2)n1Cc1ccco1)N1c2ccccc2Sc2ccccc21 | – | – | – | – | 6.5µM
COC/C=C/C1=CC(=O)C[C@H](c2ccc3c(c2)OCO3)C1 | – | ? | -96 | – | ?
CCOc1cc(C(=S)N2CCOCC2)ccc1OS(=O)(=O)c1ccc(NC(C)=O)cc1 | – | – | -53 | – | ?
C/C(N=Nc1nc2ccccc2s1)=N\Nc1ccccc1O | 13µM | ? | – | 14.6µM | –
COC(=O)[C@@]12C[C@@H](CC(=O)NCc3ccc(OC)c(OC)c3)C(=O)N(Cc3ccc4c(c3)OCO4)C1=CCC(C)(C)C2 | – | – | – | – | ?
Cc1ccc(-c2nc3ccccc3o2)cc1NC(=O)C(C)Oc1ccccc1 (configuration not stated) | · | – | · | · | –
COCCNC(=O)C(=O)Nc1ccc2c(c1)N(S(=O)(=O)c1cccs1)CCC2 | ? | ? | – | 6.51µM | ?
O=C(Nc1ccc2c(c1)OCO2)c1cc(C2CCCN(C(=O)CCc3ccccc3)C2)on1 (configuration not stated) | – | – | – | ? | –
SMILES | HT1080-NT tox | KB-3-1 tox | IL1B secr inh | HT1080 IDH1KD tx | KB-V1 cytotox
COc1ccc(C2=NN(C(=O)c3cccs3)C(O)(C(F)(F)F)C2)cc1 (configuration not stated) | – | ? | -52 | – | –
O=C(NCCc1ccc(Cl)cc1)C1CCC(=O)N1Cc1ccccc1Cl (configuration not stated) | – | – | – | – | 23.1µM
CCc1nc(N)nc(N)c1-c1ccc(N(C)Cc2ccccc2)c([N+](=O)[O-])c1 | ? | 4.1µM | -98 | 0.65µM | 1.8µM
C(=C1C=c2ccccc2=C1)c1ccc(N=Nc2ccc(C=C3C=c4ccccc4=C3)cc2)cc1 | · | – | · | · | –
Cc1cc(N)n2nc(-c3ccccc3)cc2n1 | ? | ? | -72 | ? | ?
Cc1nc2ccccn2c1C(=O)CSc1ccccc1Cl | – | ? | – | – | 16.4µM
COc1ccc2c(C)cc(SCC(=O)Nc3cccnc3Cl)nc2c1 | – | – | – | – | ?
